# Compound activity deposited in PubChem by several laboratories.
# An excerpt weighted towards active compounds, which were near 3.7% of everything screened.
# GPR7 antag – antagonists of human GPR7 (neuropeptides B/W receptor 1). P48145. GPR7-expressing cells, fluorescence antagonist assay. inhibition, % at 4.4 µM. actives 1.1% (n = 290,000). AID 1861; in the data active = inhibition above about 16%, passing the limit was not always enough;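 note: cells stimulated with the agonist NPW; 0% = agonist with vehicle and 100% = vehicle without agonist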
# Target sequence (P48145 whole entry, looked up): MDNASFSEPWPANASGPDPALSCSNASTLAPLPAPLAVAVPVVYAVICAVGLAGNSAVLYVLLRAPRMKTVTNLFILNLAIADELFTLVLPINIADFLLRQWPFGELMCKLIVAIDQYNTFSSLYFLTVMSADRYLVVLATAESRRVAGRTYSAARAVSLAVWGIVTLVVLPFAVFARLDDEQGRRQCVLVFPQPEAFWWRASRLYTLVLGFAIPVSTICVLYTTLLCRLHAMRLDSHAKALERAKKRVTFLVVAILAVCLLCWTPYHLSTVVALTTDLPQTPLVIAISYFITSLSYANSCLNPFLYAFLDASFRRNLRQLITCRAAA
# CHT block – inhibits the human high affinity choline transporter; Q9GZV3; CHT-expressing cells, membrane potential dye, choline response; hits give low values; B-score at 10 µM; actives 0.86% (n = 310,000);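 active = B-score over 3 SD under the library average, and starting fluorescence ratio not unusually high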;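 note: choline stimulus applied at its EC90 after an EC20 pre-addition; B-score computed on integrated fluorescence ratio after choline addition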
# ANO1 activ – activates or potentiates the mouse TMEM16A chloride channel; Q8BHY3; HEK293 TMEM16A/YFP-H148Q/I152L, iodide quench fluorescence; hits give low values; B-score at 10 µM; actives 0.3% (n = 340,000);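 active = fluorescence-ratio B-score plate-corrected deviation score at least 3 library SD below zero, with starting fluorescence score within 5 deviations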;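 note: channel opened by trigger with iodide after compound preincubation; score built on the fluorescence ratio of max minus min over baseline; more negative score means more quench and so TMEM16A activation or potentiation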
# CHT PAM – allosterically activates the human high affinity choline transporter | Q9GZV3 | CHT-expressing cells, membrane potential dye, choline EC20; hits give high values; LV-AA mutant CHT in HEK293 cells | B-score at 10 µM | actives 0.49% (n = 310,000) | AID 488977;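 active = initial fluorescence not abnormally high and integrated response B-score, plate-corrected, over 3 SD above library mean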
# TMEM16A inh – mouse TMEM16A channel inhibition, primary screen; Q8BHY3; HEK293 TMEM16A/YFP iodide influx fluorescence, ionomycin; AID 588511; normalized B-score (activity score, 25-100; higher = stronger inhibition) at 10 µM; actives 1.2% (n = 310,000);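 active = ratio plate-corrected score three or more library SD toward inhibition, starting fluorescence score within five deviations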;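 note: score derived from kinetic fluorescence span divided by baseline fluorescence per well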
# Kir21 inh – inhibitors of mouse Kir2.1 inward-rectifier potassium channel. P35561. HEK293-Kir2.1, FluxOR thallium flux fluorescence; hits give low values. B-score at 10 µM. actives 0.85% (n = 310,000);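 active = fluorescence ratio B-score at or below minus 3 SD of library scores, with starting-brightness B-score within 2 SD, cut at about -4.2 in these data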;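 note: channel flux triggered by added potassium and thallium sulfate stimulus; B-score of peak minus minimum fluorescence over baseline after thallium stimulus; more negative B-score means stronger Kir2.1 block with less thallium influx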
# TMEM16A reconf – re-confirmation of mouse TMEM16A chloride channel inhibitors; HEK293 TMEM16A/YFP-H148Q, iodide quench fluorescence; ionomycin added to raise cell calcium; actives 39% (n = 2,300); inhibition, % at 10 µM; shares compounds with TMEM16A inh; AID 652189;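 active = mean duplicate percent inhibition, scaled so buffer wells are 0 and the reference blocker 100, over three buffer SD above buffer mean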
# TMEM16A Ca cntr – alters calcium mobilization in TMEM16A HEK293 cells, counter-screen; calcium response (% of ionomycin), % at 10 µM; shares compounds with TMEM16A inh; TMEM16A/YFP HEK293, Fluo4 calcium mobilization; actives 2% (n = 2,300);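 active = duplicate-averaged calcium signal over 20% of the ionomycin maximum, relative to buffer baseline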;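 note: each well's signal is peak minus trough fluorescence divided by its pre-addition baseline; 0% = buffer wells and 100% = ionomycin wells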
# YFP-HEK293 quench – counter-screen for TMEM16A inhibitors: effect in parental YFP-HEK293 cells | 2,300 tested, under 10 active | shares compounds with TMEM16A inh | iodide YFP quench, ionomycin | YFP ratio F(max-min)/F0 at 10 µM;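 active = yellow fluorescent protein signal ratio exceeding the buffer control mean by over 5 SD of those controls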;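 note: ratio is mean of duplicate wells from kinetic YFP trace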
# ClC-1 inh – selectivity of TMEM16A inhibitors: inhibition of rat ClC-1 chloride channel | shares compounds with TMEM16A inh | CHO ClC-1-YFP, iodide influx fluorescence quench; iodide control reads 0, buffer control 100 | ratio percent, % at 10 µM | 2,300 tested, under 10 active;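 active = duplicate-mean ratio percent above the mean of iodide-only control wells, which defines zero, plus 5 of their SD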;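 note: higher percent means stronger block of ClC-1 iodide influx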
# * hit, by the source's call; i = inactive; · = not tested or not shown.
SMILES,GPR7 antag,CHT block,ANO1 activ,CHT PAM,TMEM16A inh,Kir21 inh,TMEM16A reconf,TMEM16A Ca cntr,YFP-HEK293 quench,ClC-1 inh
Cc1nc2ccccc2n1Cc1ccccc1,4,i,i,i,i,0.58,·,·,·,·
Clc1c(Cl)c(Cl)c2n[nH]nc2c1Cl,1,i,i,i,100*,-1.3,44%*,i,-0.85,-16
Cc1ccc(S(=O)(=O)N(C)c2ccc3ccccc3c2)cc1,-5,i,i,i,100*,-0.46,i,i,-0.91,-10
O=C(O)C1=CC[C@@H](c2ccc(Cl)cc2)N(S(=O)(=O)c2ccc(Cl)cc2)[C@H]1c1ccccc1,·,i,i,i,i,·,·,·,·,·
CSc1cccc(N2CC(C(=O)N3CCN(S(=O)(=O)c4ccccc4Cl)CC3)CC2=O)c1 (stereo unspecified),·,·,i,·,·,·,·,·,·,·
COc1ccc(NS(=O)(=O)c2ccc3oc4ccccc4c3c2)cn1,21,i,i,i,25*,-2.3,i,i,-1.1,-4
O=C(CCN1CCCC1)Nc1ccc(Br)cc1,-9,i,i,i,i,1.4,·,·,·,·
CC(=O)N(/N=C1\Sc2ccccc2C1=O)c1cccc(C)c1,2,i,i,i,i,0.36,i,i,-1.1,-16
N#CC(c1ccc(F)cc1)c1ccc(C(=O)c2ccc(F)cc2)cc1 (stereo unspecified),9,i,i,i,100*,-1.6,28%*,i,-0.88,-14
CC1CN(C(=O)COc2coc(CN3CCc4ccccc4C3)cc2=O)CC(C)O1 (stereo unspecified),·,i,i,i,i,0.26,·,·,·,·
COc1ccccc1C(CNC(=O)c1ccc(C)c(S(=O)(=O)N2CCCCC2)c1)N1CCCC1 (stereo unspecified),·,·,i,·,·,·,·,·,·,·
CCCCC1(C)OC(=O)C(=Cc2ccc(N(C)C)cc2)C(=O)O1 (stereo unspecified),-2,i,i,i,i,1.5,22%*,i,-0.88,-12
CC(C)Cc1ccc(C(=O)NCCOc2ccccc2)o1,-9,i,i,i,i,-1.6,·,·,·,·
Cc1ccc2nc(SCc3nc4c(cnn4-c4ccccc4)c(=O)[nH]3)[nH]c2c1,6,i,i,i,25*,0.72,i,i,-0.92,-4
O=[N+]([O-])c1ccc(N2CCN(C(=S)NC3CCCCC3)CC2)cc1,-1,i,i,i,25*,0.06,i,i,-0.99,-21
CC(C)=C(C#N)c1nc2ccccc2s1,2,i,i,i,i,2.4,·,·,·,·
CCOc1ccc(S(=O)(=O)NCCN2CCOCC2)c2ccccc12,-6,i,i,i,i,-1.7,·,·,·,·
O=C(c1ccc(-c2ccccc2)cc1)c1ccccc1C(=O)N1CCOCC1,6,i,i,i,100*,0.23,i,i,-1.2,-10
Cc1cccc(N2CCN(C(=O)CSCc3c(C)noc3C)CC2)c1C,7,i,i,i,100*,0.06,42%*,i,-0.85,-18
CCc1ccc(-c2nc(CSCC(=O)N3CCN(c4ncccn4)CC3)c(C)o2)cc1,-17,i,i,i,25*,-0.86,i,i,-1,-11
Cc1nn(-c2ccccc2)c(C)c1C(=O)N1CCN(S(=O)(=O)c2ccccc2)CC1,·,·,i,·,·,·,·,·,·,·
CN(Cc1ccccc1)C(=O)c1ccc2c(c1)OCO2,-3,i,i,i,i,0.58,·,·,·,·
CC1CCCCC1NC(=O)CN1C(=O)COc2ccccc21 (stereo unspecified),17,i,i,i,i,0.02,·,·,·,·
COC(=O)C1=C(C)N(Cc2ccccc2)C(=NCc2ccc(OC)cc2)N[C@H]1c1ccccc1,·,·,i,·,·,·,·,·,·,·
O=C(Oc1cccc([N+](=O)[O-])c1)N1CCCCC1,15,i,i,i,i,-0.17,·,·,·,·
SMILES,GPR7 antag,CHT block,ANO1 activ,CHT PAM,TMEM16A inh,Kir21 inh,TMEM16A reconf,TMEM16A Ca cntr,YFP-HEK293 quench,ClC-1 inh
CCN(CC)S(=O)(=O)c1ccc(S(=O)(=O)Nc2c(C)nn(C)c2C)cc1,·,i,i,i,25*,-0.02,30%*,i,-0.91,-5
C[n+]1ccccc1/C=C/c1c(F)cccc1F,-4,i,i,i,i,-0.52,·,·,·,·
Cc1cccc(C(=O)OCC(=O)Nc2ccc(N3CCCCC3)cc2)c1O,-12,i,i,i,i,-0.11,i,i,-1.2,-16
O=C(CCCCCN1C(=O)c2ccccc2C1=O)Nc1ccc(S(=O)(=O)N2CCCCC2)cc1,4,i,i,i,i,0.15,·,·,·,·
O=C(C/C=N\OCc1ccc([N+](=O)[O-])cc1)Nc1ccccc1,-3,i,i,i,i,-0.14,·,·,·,·
O=C(Cn1cnc2ccccc21)Nc1ccc(SC(F)F)cc1,12,i,i,i,25*,-0.9,20%*,i,-0.9,-20
O=C(Nc1ccncc1)c1cccc(S(=O)(=O)N2CCCC2)c1,-6,i,i,i,i,0.82,·,·,·,·
CC(=O)c1ccc(OCc2cc(C(=O)NCCc3ccc(Cl)cc3)no2)cc1,6,i,i,i,i,0.25,·,·,·,·
OC(COCc1ccccc1)COCc1ccccc1,·,·,i,·,·,·,·,·,·,·
CC1CCC(NC(=O)CCS(=O)(=O)c2ccc3c(c2)NC(=O)CS3)CC1 (stereo unspecified),7,i,i,i,25*,-1.1,i,i,-1,-1
CCN(CC)S(=O)(=O)c1ccc(NC(=O)C(OC)c2ccccc2)cc1 (stereo unspecified),9,i,i,i,25*,0.83,i,i,-1.3,-2
CCN(c1ccccc1)S(=O)(=O)c1cc(NC(=O)Nc2ccccc2C#N)ccc1Cl,-4,i,i,i,25*,-3.3,i,i,-1,-6
CCCc1nc(N2CCOCC2)c(C#N)c2c1CCCC2,-17,i,i,i,100*,-1.9,i,i,-1.1,-10
